# Results: PubChem BioAssay (NCATS)
# “And” between values parts separate entries of the source, which are not always exact repeats. Equal values may be shown once. Records with an inconclusive call do not appear. Entries that show only a call come without a potency. A structure can be active in one record and inactive in another. The source made the active and inactive calls. Unless noted, calls come from the whole dose curve; as a rule, active = well fitted curve in the direction sought with a large enough effect; inconclusive = small, poorly fitted or top-dose-only effect, or another doubt; inactive = no such curve, though single readings can be large; an effect the other way counts as inactive or inconclusive.
# Tests used:
# [1] = Primary qHTS for small molecule stabilizers of the endoplasmic reticulum resident proteome: Secreted ER Calcium Modulated Protein (SERCaMP) assay (AID 1508630); note: potency is the fitted concentration of half-maximal effect
# Procedure, shortened: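 The SH-SY5Y reporter protocol was run at 3 concentrations up to 38.3 uM (primary) or 11 concentrations (follow-up): 16 h compound, 100 nM thapsigargin for 4 h, then extracellular luciferase luminescence.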
# [2] = Cell Viability qHTS for small molecule stabilizers of the endoplasmic reticulum resident proteome (AID 1508629); details: cell viability counter-screen, 100 nM thapsigargin for final 4 h;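 note: compound exposure about 46 h in total before the viability read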; note: potency is the fitted concentration of half-maximal effect
# [3] = Confirmatory qHTS for small molecule stabilizers of the endoplasmic reticulum resident proteome: Secreted ER Calcium Modulated Protein (SERCaMP) assay (AID 1508628); note: nearly all actives have a fitted effect of over 40% in size; note: potency is the fitted concentration of half-maximal effect
# Source text: Assay Provider: Brandon K. Harvey Ph.D.
# National Institute on Drug Abuse, National Institutes of Health, Baltimore, MD
# Endoplasmic reticulum (ER) dysregulation is associated with human pathologies including neurodegenerative, cardiovascular, muscular, and diabetic conditions. Maintenance of ER calcium is critical for functions of the ER and its depletion can lead to loss of ER resident proteins, in a process termed exodosis. Therapeutic compounds capable of attenuating the redistribution of ER proteins under pathological conditions may slow or stop disease progression. To identify such compounds, we performed a quantitative high-throughput screen (qHTS) using the SERCaMP assay, which monitors secretion of ER resident proteins triggered by calcium depletion.
# SERCaMP was initially developed as a reporter of ER calcium homeostasis using a Gaussia luciferase with a modified signal peptide and carboxy-terminus (GLuc-SERCaMP), modifications that confer secretion of the reporter in response to ER calcium depletion (Henderson et al., 2014). The assay was used to screen 9,501 compounds, including a collection of drugs approved by the FDA (US), EMA (EU), NHI (Japan), and HC (Canada) regulatory agencies (Huang et al., 2011). Since the SERCaMP reporter reflects the exodosis phenomenon (Trychta et al., 2018a), compounds identified in the screen have the potential to prevent exodosis by different mechanisms such as stabilizing ER calcium or augmenting ERS retrieval.
# 1. Henderson, M.J., Wires, E.S., Trychta, K.A., Richie, C.T., and Harvey, B.K. (2014). SERCaMP: a carboxy-terminal protein modification that enables monitoring of ER calcium homeostasis. Mol Biol Cell 25, 2828-2839.
# 2. Huang, R., Southall, N., Wang, Y., Yasgar, A., Shinn, P., Jadhav, A., Nguyen, D.T., and Austin, C.P. (2011). The NCGC pharmaceutical collection: a comprehensive resource of clinically approved drugs enabling repurposing and chemical genomics. Sci Transl Med 3, 80ps16.
# 3. Trychta, K.A., Back, S., Henderson, M.J., and Harvey, B.K. (2018a). KDEL Receptors Are Differentially Regulated to Maintain the ER Proteome under Calcium Deficiency. Cell Rep 25, 1829-1840 e1826.
# SEQUENCE No. (1, 2, 3, etc.); […] (e.g., Cells, Incubation, Reagent, etc.); VALUE and DESCRIPTION.
# 1; Reagent; 5 uL; 1000 SH-SY5Y cells per wells
# 3; Compound; 23 nL; Control inhibitor / compound library
# 5; Reagent; 100 nM; Thapsigargin
# 7; Reagent; 1 uL; 0.5x coelenterazine
# 8; Detection; Luminescence; ViewLux imaging system
# NOTES (numbers refer to sequence above)
# 1; SH-SY5Y human neuroblastoma cells stably expressing GLuc-SERCaMP (SH-SY5Y-GLuc-ASARTDL) cells were seeded in 1,536 well white tissue culture treated plates (Corning, Cat# 7464) in DMEM-high glucose-sodium pyruvate (ThermoFisher Scientific, Cat #10569) supplemented with 10% bovine growth serum (Hyclone), 10 U/ml penicillin (Gibco), 10 ug/ml streptomycin (Gibco), and 20 mM HEPES.
# 2; Assay plates were incubated for 5 hour at 37C in a humidified incubator containing 5% CO2. […]
# 7; Gaussia luciferase in the medium was measured by adding 1 ul of 0.5x coelenterazine (final concentration 0.07x) prepared in Gaussia Luciferase Glow Assay Buffer (Pierce), without addition of the Cell Lysis Buffer Reagent.
# 8; Luminescence was measured using a ViewLux […] CCD imaging system (Perkin Elmer) equipped with clear filters. […]
# [4] = A High-Content qHTS Against Drug Library for the Identification of Small Molecules that Inhibit DYT1 Early Onset Primary Dystonia-Associated Cell Pathology (AID 1645839; calls by dose curve; note: series mostly up to about 46 µM)
# Procedure, shortened: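 High-content imaging quantified EGFP-TorsinA mislocalization in HEK293-derived cells inducibly expressing DYT1 mutant torsinA, after 48 h exposure to compound given together with tetracycline induction. Cell count served as a toxicity channel alongside %pathology.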
# [5] = biological target: Cytochrome P450 2C9 (Homo sapiens) (UniProt P11712); test: Cytochrome P450 family 2 subfamily C member 9 (CYP2C9) small molecule antagonists: luciferase biochemical (cell-free) qHTS assay (AID 1645842; active = well fitted curve in the direction sought with a large enough effect in the repeat runs; an effect the other way counts as inactive or inconclusive; note: nearly all actives have a fitted effect of over 55% in size; note: potency is the fitted concentration of half-maximal effect)
# Procedure, shortened: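 P450-Glo CYP2C9 system: proluciferin substrate with enzyme in mix containing 0.4% BSA, 10 min at room temperature, then NADPH regeneration solution added and incubated 1 h at 37C. Detection reagent stopped reaction; luminescence read after 20 min as RLU.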
# [6] = biological target: Papain (Carica papaya) (UniProt P00784); test: Primary qHTS assay for inhibitors of the protease papain (AID 1645873);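 note: papain turnover of Z-FR-AMC read as the AMC fluorescence gain over 10 min; series mostly up to about 50 µM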
# [7] = Primary qHTS for inhibitors of nuclear receptor binding SET domain protein 2 (NSD2) in an isogenic RCH-ACV NSD2 p.E1099K mutant (9B) (AID 1645876); note: nearly all actives have a fitted effect of over 70% in size; note: potency is the fitted concentration of half-maximal effect
# [8] = Primary qHTS for inhibitors of nuclear receptor binding SET domain protein 2 (NSD2) in an RCH-ACV wild type WT cells (2C) (AID 1645877); note: nearly all actives have a fitted effect of over 70% in size; note: potency is the fitted concentration of half-maximal effect
# [9] = biological target: Cytochrome P450 2D6 (Homo sapiens) (UniProt P10635); test: Cytochrome P450 family 2 subfamily D member 6 (CYP2D6) small molecule antagonists: luciferase biochemical (cell-free) qHTS assay (AID 1645840; active = well fitted curve in the direction sought with a large enough effect in the repeat runs; an effect the other way counts as inactive or inconclusive; note: series mostly up to about 57 µM; nearly all actives have a fitted effect of over 55% in size)
# Procedure, shortened: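 P450-Glo CYP2D6 system: proluciferin substrate converted by enzyme to luciferin, read by luminescence proportional to activity. Enzyme-substrate mix with compound 10 min at room temperature, then NADPH regeneration 1 h before detection reagent.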
# Chain of Papain (Carica papaya) (P00784 whole entry, looked up, the tested form may be a part): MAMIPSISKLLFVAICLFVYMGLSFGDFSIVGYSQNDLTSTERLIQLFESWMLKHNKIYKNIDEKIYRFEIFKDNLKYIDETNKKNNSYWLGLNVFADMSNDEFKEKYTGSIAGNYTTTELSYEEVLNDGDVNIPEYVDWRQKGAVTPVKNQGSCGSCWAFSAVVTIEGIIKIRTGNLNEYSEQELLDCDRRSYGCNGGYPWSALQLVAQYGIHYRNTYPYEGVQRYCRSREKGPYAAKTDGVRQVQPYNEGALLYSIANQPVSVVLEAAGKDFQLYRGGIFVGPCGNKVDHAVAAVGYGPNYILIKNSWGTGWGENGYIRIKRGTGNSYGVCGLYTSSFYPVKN
# Chain of Cytochrome P450 2C9 (Homo sapiens) (P11712 whole entry, looked up): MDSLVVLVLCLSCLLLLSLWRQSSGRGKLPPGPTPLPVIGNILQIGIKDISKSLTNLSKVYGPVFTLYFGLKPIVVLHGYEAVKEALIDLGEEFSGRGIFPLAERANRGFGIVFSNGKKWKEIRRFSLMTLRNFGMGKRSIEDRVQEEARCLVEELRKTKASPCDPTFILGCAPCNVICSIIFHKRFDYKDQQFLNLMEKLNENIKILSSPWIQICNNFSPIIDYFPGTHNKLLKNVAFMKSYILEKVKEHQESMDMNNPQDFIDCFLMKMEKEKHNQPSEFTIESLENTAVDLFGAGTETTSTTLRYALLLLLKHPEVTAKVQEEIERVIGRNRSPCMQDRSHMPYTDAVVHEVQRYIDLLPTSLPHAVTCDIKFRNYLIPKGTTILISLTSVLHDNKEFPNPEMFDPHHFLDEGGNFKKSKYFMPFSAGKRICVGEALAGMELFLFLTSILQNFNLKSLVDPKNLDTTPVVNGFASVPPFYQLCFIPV
# Chain of Cytochrome P450 2D6 (Homo sapiens) (P10635 whole entry, looked up): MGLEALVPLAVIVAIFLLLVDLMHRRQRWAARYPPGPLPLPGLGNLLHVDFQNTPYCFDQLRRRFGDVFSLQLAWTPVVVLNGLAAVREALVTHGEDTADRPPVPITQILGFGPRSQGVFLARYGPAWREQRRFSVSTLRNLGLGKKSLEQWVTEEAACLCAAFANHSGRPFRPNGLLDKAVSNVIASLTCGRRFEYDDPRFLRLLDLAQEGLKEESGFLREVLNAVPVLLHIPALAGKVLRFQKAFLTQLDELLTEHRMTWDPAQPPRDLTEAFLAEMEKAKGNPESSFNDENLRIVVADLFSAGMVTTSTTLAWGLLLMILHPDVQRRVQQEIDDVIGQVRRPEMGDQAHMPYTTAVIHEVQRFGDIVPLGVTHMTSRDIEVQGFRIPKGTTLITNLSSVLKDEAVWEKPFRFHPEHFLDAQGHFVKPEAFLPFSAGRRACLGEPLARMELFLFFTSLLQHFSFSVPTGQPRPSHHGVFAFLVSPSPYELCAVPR
smiles,measurement,setting,value
CCOC(=O)O[C@]1(C(=O)OCCl)CC[C@@H]2[C@H]3CCC4=CC(=O)C=C[C@]4(C)[C@@H]3[C@@H](O)C[C@@]21C,Potency,[1],inactive
Nc1ncnc2c1ncn2[C@@H]1O[C@H](CO)C[C@@H]1O,max response,[2],15.2% (inactive)
same,Potency,[1],inactive
Cc1cc(OCCCc2c(C(=O)O)n(Cc3cccnc3)c3c(-c4c(COc5ccc(N6CCN([S+](C)(=O)[O-])CC6)cc5)nn(C)c4C)cccc23)cc(C)c1Cl,Potency,[1],inactive
Cn1cc(C=C2C(=O)Nc3cccnc32)c2ccccc21,max response,[2],16.6% (inactive)
CC1(C)S[C@H]2[C@H](NC(=O)[C@@H](N)c3ccc(O)cc3)C(=O)N2[C@@H]1C(=O)O,Potency,[1],inactive
CC=CC(=O)N(CC)c1ccccc1C,Potency,[1],inactive
COc1cc(O)c2c(c1)C(=O)c1cc(C)cc(O)c1C2=O,Potency,[1],inactive
COC(=O)N[C@H](C(=O)N1CCC[C@@H]1c1ncc(-c2ccc(-c3ccc(-c4cnc([C@@H]5CCCN5C(=O)[C@@H](NC(=O)OC)C(C)C)[nH]4)cc3)cc2)[nH]1)C(C)C,Potency,[1],inactive
CC[C@H]1OC(=O)[C@H](C)[C@@H](O[C@H]2C[C@@](C)(OC)[C@@H](O)[C@H](C)O2)[C@H](C)[C@@H](O[C@@H]2O[C@H](C)C[C@H](N(C)C)[C@@H]2O)[C@](C)(O)C[C@@H](C)CN(C)[C@H](C)[C@@H](O)[C@]1(C)O,Potency,[1],inactive
CCN(CC)CCOC(=O)c1ccc(N)cc1,Potency,[3],inactive
same,Potency,[1],inactive
same,Potency,[4],inactive
same,Potency,[5],inactive
same,outcome,[6],inactive
same,Potency,[7],inactive
same,Potency,[8],inactive
O=C(OCC#CCSc1nnc(-c2cccc3ccccc23)o1)c1cc2ccccc2s1,Potency,[1],inactive
CC=CC[C@@H](C)C(=O)[C@H]1C(=O)N[C@@H](C(C)C)C(=O)N(C)CC(=O)N(C)[C@@H](CC(C)C)C(=O)N[C@@H](C(C)C)C(=O)N(C)[C@@H](CC(C)C)C(=O)N[C@@H](C)C(=O)N[C@H](C)C(=O)N(C)[C@@H](CC(C)C)C(=O)N(C)[C@@H](CC(C)C)C(=O)N(C)[C@@H](C(C)C)C(=O)N1C,Potency,[1],inactive
Cc1[nH]c(C=C2C(=O)Nc3ccc(S(=O)(=O)Cc4c(Cl)cccc4Cl)cc32)c(C)c1C(=O)N1CCC[C@H]1CN1CCCC1,Potency,[1],inactive
C[C@]12CC[C@@H]3c4ccc(O)cc4C[C@@H](CCCCCCCCCS(=O)CCCC(F)(F)C(F)(F)F)[C@H]3[C@H]1CC[C@H]2O (stereo not given in full),Potency,[1],inactive
CC(=O)O[C@]1(C(C)=O)CC[C@@H]2[C@@H]3C[C@H](C)C4=CC(=O)CC[C@]4(C)[C@H]3CC[C@@]21C,Potency,[1],inactive
CC(C)(C)OC(=O)N[C@H]1CCCCCC=C[C@@H]2C[C@@]2(C(=O)NS(=O)(=O)C2CC2)NC(=O)[C@@H]2C[C@@H](OC(=O)N3Cc4cccc(F)c4C3)CN2C1=O,Potency,[1],inactive
COc1ccc2c3c1OC1C[C@@H](O)C=C[C@@]31CCN(C)C2 (stereo not given in full),Potency,[1],inactive
CC=CCC=CCCC(=O)[C@H]1O[C@@H]1C(N)=O,Potency,[1],inactive
CC=C(C)C(=O)O[C@H]1C(C)=C[C@]23C(=O)[C@@H](C=C(CO)[C@@H](O)[C@]12O)[C@H]1[C@@H](C[C@H]3C)C1(C)C,Potency,[1],inactive
CC(C)(C(=O)NCC(F)(F)C(F)(F)F)C(=O)N[C@@H]1C(=O)Nc2ccccc2-c2ccccc21,Potency,[1],inactive
O=C1c2ccccc2-[n+]2ccc3c([nH]c4ccccc43)c21,Potency,[3],20000 nM (active)
same,Potency,[2],1000 nM (active)
same,Potency,[1],10600 nM (active)
same,Potency,[7],1.32 µM (active)
O=c1ccn([C@@H]2O[C@H](CO)[C@H](O)[C@H]2O)c(=O)[nH]1,Potency,[3],inactive
same,Potency,[1],1680 nM (active)
O=C(NOCC(O)CO)c1cc(Br)c(F)c(F)c1Nc1ccc(I)cc1F (stereo not given),Potency,[1],inactive
NC(=O)NN=Cc1ccc([N+](=O)[O-])o1,Potency,[1],inactive
O=C(NCc1ccncc1)C12C[C@H]3C[C@@H](C1)CC(c1ccc(Cl)cc1)(C3)C2,Potency,[1],inactive
COCCCCC(=NOCCN)c1ccc(C(F)(F)F)cc1,Potency,[1],inactive
NC1=N[C@@]2(c3cc(NC(=O)c4ccc(F)cn4)ccc3F)COC[C@@H]2CS1,Potency,[1],inactive
C[N+]1(C)[C@@H]2CC(OC(=O)[C@H](CO)c3ccccc3)C[C@H]1[C@H]1O[C@@H]12 (stereo not given in full),Potency,[1],inactive
CO[C@H]1C=CC=C(C)C(=O)NC2=CC(=O)C(NCCN(C)C)=C(C[C@@H](C)C[C@H](OC)[C@@H](O)[C@@H](C)C=C(C)[C@@H]1OC(N)=O)C2=O,Potency,[1],inactive
CN(C)CCC(c1ccccc1)c1ccccn1 (stereo not given),Potency,[3],inactive
same,Potency,[1],inactive
same,Potency,[4],inactive
same,Potency,[5],inactive
same,outcome,[6],inactive
same,Potency,[7],inactive
same,Potency,[8],inactive
N#CC(=C(N)Sc1ccccc1N)C(C#N)=C(N)Sc1ccccc1N,Potency,[1],inactive
OC[C@H]1O[C@@H](Oc2cc(O)cc(C=Cc3ccc(O)cc3)c2)[C@H](O)[C@@H](O)[C@H]1O,Potency,[1],inactive
C[C@H]1[C@H](NC(=O)C(=NOC(C)(C)C(=O)O)c2csc(N)n2)C(=O)N1S(=O)(=O)O,Potency,[1],inactive
CO[C@H]1C[C@@H]2CC[C@@H](C)[C@@](O)(O2)C(=O)C(=O)N2CCCC[C@@H]2C(=O)O[C@H]([C@@H](C)C[C@@H]2CC[C@H](O)[C@H](OC)C2)CC(=O)[C@H](C)C=C(C)[C@@H](O)[C@@H](OC)C(=O)[C@H](C)C[C@H](C)C=CC=CC=C1C,Potency,[1],inactive
O=C(CCc1ccc(O)cc1)c1c(O)cc(O)cc1O[C@@H]1O[C@H](CO)[C@H](O)[C@H](O)[C@H]1O,Potency,[1],inactive
COc1ccc(-c2coc3cc(O)ccc3c2=O)cc1,Potency,[1],inactive
CC1=C(/C=C/C(C)=C/C=C/C(C)=C/C(=O)Nc2ccc(O)cc2)C(C)(C)CCC1,Potency,[3],inactive and 31.6 µM (active)
same,max response,[2],14.9% (inactive)
same,Potency,[1],inactive
same,Potency,[5],2750 nM (active)
same,outcome,[6],inactive
same,Potency,[7],1.88 µM (active) and 2.95 µM (active)
same,Potency,[8],1.88 µM (active) and 2.95 µM (active)
CC(C)OC(=O)CCCC=CC[C@@H]1[C@H](C=C[C@@H](O)COc2cccc(C(F)(F)F)c2)[C@H](O)C[C@@H]1O,Potency,[1],inactive
CC[C@@H]1C=C(C)C[C@H](C)C[C@H](OC)[C@H]2O[C@@](O)(C(=O)C(=O)N3CCCC[C@@H]3C(=O)O[C@H](C(C)=C[C@@H]3CC[C@H](Cl)[C@H](OC)C3)[C@H](C)[C@@H](O)CC1=O)[C@H](C)C[C@H]2OC,Potency,[1],inactive
CNC(=O)c1ccccc1Sc1ccc2c(C=Cc3ccccn3)n[nH]c2c1,Potency,[1],inactive
CCN1CCC[C@H]1CNC(=O)c1cc(S(N)(=O)=O)ccc1OC,Potency,[1],inactive
same,Potency,[4],inactive
same,Potency,[9],inactive
same,Potency,[5],inactive
same,outcome,[6],inactive
same,Potency,[7],inactive
same,Potency,[8],inactive
CCC(=O)NC[C@H](Cc1ccc(OCCc2nc(-c3ccccc3)oc2C)cc1)NC(C)=CC(=O)c1ccc(C(F)(F)F)cc1,Potency,[1],inactive
C[C@]12CCC3c4ccc(O)cc4CCC3C1CCC2=O (stereo not given in full),Potency,[1],inactive
CCC(CC)[C@H](NC(C)=O)[C@@H]1[C@H](O)[C@@H](C(=O)O)C[C@@H]1N=C(N)N,Potency,[1],inactive
CC(C)C[C@H](CC(=O)O)C(=O)N[C@@H](Cc1c[nH]c2ccccc12)C(=O)N[C@@H](C)c1ccccc1,Potency,[1],inactive
Cc1nnc(C(C)C)n1C1C[C@H]2CC[C@@H](C1)N2CC[C@H](NC(=O)C1CCC(F)(F)CC1)c1ccccc1 (stereo not given in full),Potency,[1],inactive
